Laboratory results as given in PubChem BioAssay (NCI).
Where “and” joins values, the source holds several entries; their conditions need not be identical. Identical values can stand only once. This is part of a sample that, as a whole, favours compounds with a hit. Of some 83,000 tested, about 20% had one in any assay.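 How to read the values: 0–100, growth inhibition (40 = 60% inhibited); 0, no net growth; -100 to 0, cell death (-40 = 40% of starting cells died; -100 = all dead).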 Where a structure was tested more than once in an assay, its records may differ in their call. Calls of active or inactive are those of the source. Rule for the calls: active = growth percent below 10; inactive = the rest.

Key:
Assay in all cases: NCI-60 one-dose screen, 48 h (100 = growth as untreated, 0 = no growth, -100 = all killed)
Conditions in all cases: 10 µM
[1] = system: SR leukemia
[2] = system: RPMI-8226 leukemia
[3] = system: OVCAR-8 ovarian
[4] = system: OVCAR-5 ovarian
[5] = system: OVCAR-4 ovarian
[6] = system: SK-OV-3 ovarian
[7] = system: IGROV1 ovarian
[8] = system: OVCAR-3 ovarian
[9] = system: HS 578T breast
[10] = system: NCI/ADR-RES ovarian

SMILES | growth [1] | growth [2] | growth [3] | growth [4] | growth [5] | growth [6] | growth [7] | growth [8] | growth [9] | growth [10]
Cc1ccc(Sc2ccccc2N)cc1 | 71.6% (inactive) | 89.8% (inactive) | 79.1% (inactive) | 82.7% (inactive) | 93.6% (inactive) | 94.9% (inactive) | 76.2% (inactive) | 121% (inactive) | 110% (inactive) | 84.3% (inactive)
Cc1cc(N(CCOS(C)(=O)=O)CCOS(C)(=O)=O)ccc1C=Nc1ccc(-c2nc(Cc3ccccc3)sc2C)cc1 | 23.4% (inactive) | 62.3% (inactive) |  | 67% (inactive) |  | 3.43% (active) | 11.4% (inactive) | 41.9% (inactive) | 79.8% (inactive) | 40.7% (inactive)
C=C1C(=O)OC2CC1C(OC(C)=O)C/C(C)=C/CC/C(C)=C\CCC2(C)O (stereo not given) | -25.1% (active) | -22.3% (active) |  | 65.7% (inactive) | -0.648% (active) | 102% (inactive) |  | 3.4% (active) | 72% (inactive) | 17.9% (inactive)
COc1ccc(C(=O)C(CN(C)C)CN(C)C)cc1 | -46.3% (active) | 64.3% (inactive) | 41.1% (inactive) | 116% (inactive) | -93.8% (active) | 108% (inactive) | 140% (inactive) | -85% (active) | 83% (inactive) | 101% (inactive)
C#CCN(Cc1ccc2nc(N)[nH]c(=O)c2c1)c1ccc(C(=O)NC(CCC(=O)O)C(=O)O)cc1 (stereo not given) |  | 51.3% (inactive) | 39.3% (inactive) | 107% (inactive) | 103% (inactive) | 49.7% (inactive) | 109% (inactive) | 67.2% (inactive) | 88.9% (inactive) | 47.7% (inactive)
O=[N+]([O-])c1cc[n+]([O-])cc1 | 107% (inactive) | 102% (inactive) | 103% (inactive) | 145% (inactive) | 111% (inactive) | 130% (inactive) | 107% (inactive) | 114% (inactive) | 104% (inactive) | 103% (inactive)
CC1=CC(=C(c2ccc(N)cc2)c2ccc(N)cc2)C=CC1=N | 14.7% (inactive) and 24.8% (inactive) | -15.6% (active) and 33.4% (inactive) | 6.23% (active) and 16% (inactive) | 46.8% (inactive) and 53.3% (inactive) | 24.1% (inactive) and 33.7% (inactive) | 38.2% (inactive) | 70% (inactive) | -35.6% (active) and 28.4% (inactive) | 23.6% (inactive) and 89.5% (inactive) | 86.6% (inactive) and 101% (inactive)
CN(C)CCOC1(Cc2ccc(Cl)cc2Cl)CCC(C(C)(C)C)CC1 (stereo not given) | -34.8% (active) and -29.5% (active) | 11.6% (inactive) and -10% (active) | 36.5% (inactive) and -27.3% (active) | 43.8% (inactive) and 5.22% (active) | 36.1% (inactive) and 15.1% (inactive) | 69.6% (inactive) and 57.8% (inactive) | 41.7% (inactive) and 25.3% (inactive) | 39.5% (inactive) and 11.1% (inactive) | 52.4% (inactive) and 49.6% (inactive) | 27% (inactive) and 44.4% (inactive)
